40 molecules from PubChem BioAssay (NCATS) can be followed below.

The structures appear in SMILES notation. Several values for one entry are separate records, joined by “and”; a condition that tells them apart may be missing. Identical values can stand only once. Results filed as inconclusive are left out. Where a call stands in place of a potency, no number is given. Activity calls are given as the source filed them. Calls come from the whole dose curve; as a rule, active = well fitted inhibition curve with a large enough effect; inconclusive = small, poorly fitted or top-dose-only effect; inactive = flat fitted curve, though single readings scatter.
Potency is the fitted concentration of half-maximal effect.

This assay can be described thus: P-glycoprotein substrates identified in KB-8-5-11 adenocarcinoma cell line, qHTS therapeutic library screen (AID 1346987). Note: nearly all actives have a fitted effect of over 65% in size. The settings on record: KB-8-5-11 (P-gp overexpressing) viability, CellTiter-Glo, 72 h; series mostly up to 44.5 µM. An excerpt:
The ATP-binding cassette transporters P-glycoprotein (P-gp) is known to limit brain penetration of many chemotherapy drugs. […] As such, we developed a high-throughput screen (HTS) to identify substrates of P-gp from a series of chemical libraries including the National Center for Advancing Translational Sciences Pharmaceutical Collection NPC, 2,816 compounds), testing a total of 10,804 compounds, most of which have known mechanisms of action. We used the CellTiter-Glo viability assay to test library compounds against the parental KB-3-1 human cervical adenocarcinoma cell line and the colchicine-selected sub-line KB-8-5-11 that over-expresses P-gp. KB-8-5-11 cells were also tested in the presence of a P-gp inhibitor (tariquidar) to assess reversability of transporter-mediated resistance. Of the tested compounds, a total of 90 P-gp substrates were identified including 55 newly identified P-gp substrates. Substrates were confirmed using an orthogonal killing assay against HEK-293 cells transfected with P-gp. As exemplars, we confirmed that […] (cyclin-dependent kinase inhibitor); AT9283, (Janus kinase 2/3 inhibitor); ispinesib (kinesin spindle protein inhibitor); gedatolisib (PKI-587, phosphoinositide 3-kinase/mammalian target of rampamycin inhibitor); GSK-690693 (AKT inhibitor); and KW-2478 (heat shock protein 90 inhibitor) were substrates , and direct ATPase stimulation was assessed. ABCG2 was also found to confer high levels of resistance to AT9283, GSK-690693 and gedatolisib, while ispinesib, AT7519 and KW-2478 were weaker substrates.
The HeLa derivative cell line, KB-3-1, and its colchicine-selected, P-gp-overexpressing subline, KB-8-5-11 were maintained in DMEM with 10% FCS and Pen/Strep with glutamine at 37 degree C in 5% CO2. For KB-8-5-11 cells, colchicine was added to the medium at a concentration of 100 ng/mL. HEK-293 cells transfected with empty vector (pcDNA) or vector containing human ABCB1 (MDR-19) or ABCG2 (R-5) have been described previously (Robey, Lin, Qiu, Chan & Bates, 2011) and were maintained in EMEM supplemented with 10% FCS, Pen/Strep and glutamine with 2 mg/ml G418 to select for the expression of the transporter. Cultures were confirmed to be free of mycoplasma infection using the MycoAlert Mycoplasma Detection Kit (Lonza, Walkersville, MD). For the screen, assay medium was identical to culture medium except for KB-8-5-11 where colchicine was excluded from the medium.
All cell lines were plated into 1536-well plates at 500 cells/well in 5 uL media. Compounds were then pinned in dose-response using a 1536-head pin tool (Kalypsis, San Diego, CA) and plates were incubated at 37 degree C in 5% CO2 for an additional 72 h. CellTiter-Glo reagent (Promega) was dispensed into the wells, incubated for 5 min and luminescence was read on a ViewLux instrument (Perkin-Elmer). Cytotoxic compounds were defined as those that yielded a curve class of -1.1, -1.2, -2.1, -2.2, -2.3, or -2.4, a maximum response of >50% and an AC50 of < 10 uM. Cherry-picked hits from screening analysis were tested with both the KB pair of cell lines, and the pcDNA (empty vector control) and MDR-19 (P-gp overexpressing) pair were tested, in the absence and presence of tariquidar.
Take `Cc1ccccc1N1CCN(CCc2nnc3n2CCCC3)CC1`: the Potency result is “inactive”.
With `Cc1nc([N+](=O)[O-])cn1-c1ccc([N+](=O)[O-])cc1` the entry was “inactive”; with `CN(C)C(=O)CNC(=O)Cc1ccccc1`, “inactive”; with `CC(C)C(C)(C)C(C)(C)C(C)(C)S`, “inactive”.
Then `NC(N)=NCCCCN=C(N)N`, with “inactive”; and `C[C@H]1NCc2cc(-c3ccc4c(=O)c(C(=O)O)cn(C5CC5)c4c3OC(F)F)ccc21`, with “inactive”; and `CO[C@@H]1[C@@H](O[C@@H]2O[C@H](C)[C@@H](O[C@H]3C[C@@](C)(O)[C@@H](O)[C@H](C)O3)[C@H](N(C)C)[C@H]2O)[C@@H](CC=O)C[C@@H](C)[C@@H](O[C@@H]2CC[C@H](N(C)C)[C@@H](C)O2)/C=C/C=C/C[C@@H](C)OC(=O)C[C@H]1OC(C)=O`, with “inactive”.
Then `COC(=O)c1c(Cl)c(Cl)c(C(=O)OC)c(Cl)c1Cl`, with “inactive”; and `O=C(Nc1ccc(Cl)cc1)Nc1ccc(Cl)c(Cl)c1`, with 6.51 µM (active).
For `CCO[C@H](Cc1ccc(OCCc2ccc(OS(C)(=O)=O)cc2)cc1)C(=O)O`, the Potency entry was “inactive”.
With `Nc1ccc(O)cc1` the entry was “inactive”; with `N#C/C(=C1/SC[C@@H](c2ccc(Cl)cc2Cl)S1)n1ccnc1`, “inactive”; with `C[C@H](CN1CCCC1)C(=O)c1ccc(C(F)(F)F)cc1`, “inactive”.
Then `CC1CN(c2cc3c(cc2F)c(=O)c(C(=O)O)cn3-c2ccc(F)cc2F)CCN1` (stereo not given), with “inactive”; and `O=C(OCC(COC(=O)c1cccnc1)(COC(=O)c1cccnc1)COC(=O)c1cccnc1)c1cccnc1`, with “inactive”; and `O=C(CO)[C@@H](O)[C@H](O)[C@@H](O)CO`, with “inactive”.
As for `CCCCCCCCCCCCCCCC[N+](C)(C)Cc1ccccc1`, the Potency entry is “inactive”.
Then `Nc1c[n+](N2CCOCC2)no1`, with “inactive”; and `Nc1ncnc2n[nH]c(Nc3ccc(F)cc3)c12`, with “inactive”; and `Cc1ncc(CO)c(CO)c1O`, with “inactive”.
Then `CCN1CCN(C(=O)N[C@@H](C(=O)N[C@@H]2C(=O)N3[C@@H]2SC(C)(C)[C@H]3C(=O)O)c2ccccc2)C(=O)C1=O`, with “inactive”; and `CSc1ccc(/C=C2/C(C)=C(CC(=O)O)c3cc(F)ccc32)cc1`, with “inactive”; and `CC(=O)[C@H]1CC[C@H]2[C@@H]3C=CC4=CC(=O)CC[C@@]4(C)[C@@H]3CC[C@]12C`, with “inactive”.
Regarding `Cc1c(C)c2c(c(C)c1OC(=O)CCC(=O)OCCO)CC[C@@](C)(CCC[C@H](C)CCC[C@H](C)CCCC(C)C)O2`, the Potency entry is “inactive”.
With `CC(C)=CCNc1ncnc2c1ncn2[C@@H]1O[C@H](CO)[C@@H](O)[C@H]1O` the figure was 5.8 µM (active).
With `CCNC(=O)NCCCOc1cccc(CN2CCCCC2)c1` the entry was “inactive”; with `O=C(Nc1ccc(S(=O)(=O)N2CCOCC2)cc1)c1cc(Cl)ccc1NS(=O)(=O)c1ccc(Cl)s1`, “inactive”.
With `CCCCCC[C@@H](CCC)C(=O)O`, the Potency entry was “inactive”.
Then `O=C(NO)c1ccccc1`, with “inactive”.
Turning to `C[N+]1(C)CCC(OC(=O)C(O)(c2ccccc2)C2CCCC2)C1` (stereo not given), the Potency entry was “inactive”.
With `O=P(O)(O)OCC(O)CO` (stereo not given) the entry was “inactive”; with `OC1(c2ccc(Cl)c(C(F)(F)F)c2)CCN(CCCC(c2ccc(F)cc2)c2ccc(F)cc2)CC1`, 23.1 µM (active) and 20.6 µM (active).
With `OCCCc1ccccc1` the entry was “inactive”; with `Nc1cccc2c(N)cccc12`, “inactive”; with `CN1CCC(=C2c3ccccc3CCc3cccnc32)CC1`, “inactive”.
With `CO[C@]1(NC(=O)CSC(F)F)C(=O)N2C(C(=O)O)=C(CSc3nnnn3CCO)CO[C@H]21` the entry was “inactive”; with `CC(=O)OCC[N+](C)(C)C`, “inactive”.
Consider `CC(=O)O[C@@H]1C(=O)O[C@@H]2[C@H]1OC(=O)[C@@H]2OC(C)=O`, for which the Potency result is “inactive”.
With `CN1C(=O)CC(C)(c2ccccc2)C1=O` (stereo not given) the entry was “inactive”; with `OCc1cccnc1`, “inactive”.
